Assay results: PubChem BioAssay (NCATS)
Records with an inconclusive call do not appear. Values without a mark were called inactive. The source made the active and inactive calls. Calls follow the shape of the dose curve; as a rule, active = well fitted curve in either direction with a large enough effect (not every such curve was filed as active); inconclusive = small, poorly fitted or top-dose-only effect, or another doubt; inactive = flat fitted curve, though single readings scatter.

Experiment: NFAT Signaling Pathway (AID 444);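 also: carbachol stimulus at about its EC50 of 1 µM final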
Conditions: Jurkat NFAT-bla M1, carbachol, beta-lactamase ratio, 5 h; at 17.2 µM (top of the series) unless noted
Method in brief: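 Read-out: CCF4 FRET ratio (460 nm/530 nm) after 1 h RT dye loading, used for %activity and AC50 from titration series. Cells: Jurkat NFAT-β-lactamase/M1 line, treated with compound plus 1 uM carbachol for 5 h, 37 °C.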
% is scaled to controls: 0 for no effect and ±100 for the full control effect.

In order of rising activity change, negative = inhibition:
1. CC1(C)Cc2c(C#N)c(N3CCOCC3)nc(Cc3ccccc3)c2CO1  -28.9%
2. Cc1cc(C)n(-c2c(F)c(F)c(CN3CCCCC3)c(F)c2F)n1  -27.9%
3. O=C1CC(c2ccco2)CC(O)=C1C=NCCN1CCN(C2CC(=O)N(c3ccccc3)C2=O)CC1 (centres undefined)  -22.1%
4. COc1ccc(OC)c(C2/C(=C(/O)c3ccc(C)cc3)C(=O)C(=O)N2Cc2ccco2)c1 (centres undefined)  -17.7%
5. COc1ccc(-n2ncc3c(NCCCn4ccnc4)ncnc32)cc1  -15.7%
6. c1ccc(Cc2nnc3n2CCCCC3)cc1  -13.9%
7. O=C(O)c1ccc(C2CCCCC2)cn1  -13.3%
8. Cn1c(=O)n(CCc2ccccc2)c(=O)c2c1ncn2Cc1ccccc1  -7.53%
9. Cc1ccc(S(=O)(=O)NC(=O)NCc2ccc3c(c2)OCO3)cc1  -5.13%
10. Cc1nc2n[nH]c(N)c2c2c1COC(C)(C)C2  -4.48%
11. COC(=O)CC1=NC(=O)CS1  -3.72%
12. C/C=C/c1ccccc1OCc1ccc(C(=O)O)o1  -2.78%
13. COc1ccc(/C(O)=C2/C(=O)C(=O)N(c3ncccn3)C2c2ccc(OC)c(OC)c2)cc1 (centres undefined)  -0.912%
14. O=C(COc1ccc(F)cc1)OCCN1CCOCC1  -0.67%
15. CC(C)CN1C(=O)NC(NC(=O)c2cccnc2)(C(F)(F)F)C1=O (centres undefined)  3.51%
16. COc1ccc(OCC(=O)N2CCN(C(=O)c3cccc4ccccc34)CC2)cc1  5.36%
17. CCOC(=O)c1[nH]c2cc3c(cc2c1NC(=O)CN1CCC2(CC1)OCCO2)OCO3  6.91%
18. COc1cccc(Cn2c(NCc3ccccn3)nc3c2c(=O)n(C)c(=O)n3C)c1  7.02%
19. CC(Sc1ccc2ccccc2n1)C(=O)O (centres undefined)  9.86%
20. O=C(NCCc1ccccc1)/C(=N\O)c1ccccc1  11.6%
21. CCCCc1nc(N2CCOCC2)c(C#N)c2c1COC(C)(C)C2  16.6%
22. CC(C)Cc1nc2n[nH]c(N)c2c2c1CCC2  28.5%
23. N#C/C(=C\c1c(N2CCC(C(N)=O)CC2)nc2ccccn2c1=O)S(=O)(=O)c1ccccc1  29.6%

With `COc1cccc(N2CCN(c3ncnc4c3[nH]c3ccc(F)cc34)CC2C)c1` (centres undefined) the activity change, negative = inhibition was -137% (active).

Experiment: Stat Signaling Pathway (AID 446);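 also: ME-180 cervical cancer cells given 40 pM IL-6 alongside compound; SIE-controlled beta-lactamase reporter measured as 460/530 nm FRET emission ratio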
Conditions: ME-180 (cervical carcinoma) SIE beta-lactamase reporter, IL-6 stimulated, 5 h; at 17.2 µM (top of the series) unless noted
Method in brief: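 Emission at 460 and 530 nm (excitation 405 nm) reports SIE-controlled beta-lactamase in ME-180 cells. Cells received compound with 40 pM IL-6 for 5 hrs at 37 C; data scaled between 300 pM IL-6 and 125 nM JAK-inhibitor controls.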

In order of rising activity, negative = inhibition:
1. COc1ccc(OC)c(C2/C(=C(/O)c3ccc(C)cc3)C(=O)C(=O)N2Cc2ccco2)c1 (centres undefined)  -18.2%
2. Cn1c(=O)n(CCc2ccccc2)c(=O)c2c1ncn2Cc1ccccc1  -18.1%
3. O=S(=O)(c1cccc2nsnc12)N1CCN(C/C=C/c2ccccc2)CC1  -15.9%
4. COc1cccc(Cn2c(NCc3ccccn3)nc3c2c(=O)n(C)c(=O)n3C)c1  -15.6%
5. CCOc1ccc(-n2c(SCc3ccc(C#N)cc3)nnc2-c2cccnc2)cc1  -13.6%
6. CN(C)c1ccc(O)c2c1CC1CC3[C@@H](N(C)C)C(=O)C(C(N)=O)=C(O)[C@]3(O)C(=O)C1=C2O (some centres undefined)  -13.5%
7. CCOC(=O)c1c(C)oc2ccc(OCC(=O)C(C)(C)C)cc12  -10.1%
8. CCOC(=O)c1[nH]c2cc3c(cc2c1NC(=O)CN1CCC2(CC1)OCCO2)OCO3  -9.66%
9. CC1(C)Cc2c(C#N)c(N3CCOCC3)nc(Cc3ccccc3)c2CO1  -7.6%
10. COc1ccc(/C(O)=C2/C(=O)C(=O)N(c3ncccn3)C2c2ccc(OC)c(OC)c2)cc1 (centres undefined)  -6.81%
11. COc1ccc(-n2ncc3c(NCCCn4ccnc4)ncnc32)cc1  -5.95%
12. CC(C)Cc1nc2n[nH]c(N)c2c2c1CCC2  -5.62%
13. CCc1cccc(CC)c1N(COC)C(=O)Cn1nnc2ccccc21  -3.83%
14. O=C(NCCc1ccccc1)/C(=N\O)c1ccccc1  -3.56%
15. C/C=C/c1ccccc1OCc1ccc(C(=O)O)o1  -2.17%
16. CCC1(C)Cc2c(sc3nc4n(c(=O)c23)CCS4)CO1 (centres undefined)  -2.05%
17. CCCOc1ccc(C2NC(=O)NC2=O)cc1 (centres undefined)  -1.78%
18. N#C/C(=C\c1c(N2CCC(C(N)=O)CC2)nc2ccccn2c1=O)S(=O)(=O)c1ccccc1  -1.65%
19. CCCCc1nc(N2CCOCC2)c(C#N)c2c1COC(C)(C)C2  -1.34%
20. COc1ccc(OCC(=O)N2CCN(C(=O)c3cccc4ccccc34)CC2)cc1  -1.16%
21. Cc1[nH]c2ccc(F)cc2c(=O)c1SC(F)(F)C(F)C(F)(F)F (centres undefined)  -1.13%
22. CC(C)CN1C(=O)NC(NC(=O)c2cccnc2)(C(F)(F)F)C1=O (centres undefined)  -1.02%
23. Cc1ccc(-c2nn(C)c(=O)c3ccccc23)cc1CN1CCOCC1  -0.983%
24. C=CCOC(=O)C1=C(C)OC(N)=C(C#N)C1c1ccoc1 (centres undefined)  -0.879%
25. Cc1cc(=O)oc2cc(OCCSCCN3CCOCC3)ccc12  -0.537%
26. O=C1CC(c2ccco2)CC(O)=C1C=NCCN1CCN(C2CC(=O)N(c3ccccc3)C2=O)CC1 (centres undefined)  -0.0328%
27. Cc1c(Cl)cccc1N1C(=O)C2ON(c3ccccc3)C(c3cccnc3)C2C1=O (centres undefined)  0.542%
28. Cc1ccc(S(=O)(=O)NC(=O)NCc2ccc3c(c2)OCO3)cc1  0.559%
29. Cc1nc2n[nH]c(N)c2c2c1COC(C)(C)C2  3.57%
30. CCCCCOC(=O)Cc1c(C)nc(-c2ccccc2)[nH]c1=O  4.57%
31. Cc1cc(C)n(-c2c(F)c(F)c(CN3CCCCC3)c(F)c2F)n1  5.23%
32. c1ccc(Cc2nnc3n2CCCCC3)cc1  5.83%
33. CC(Sc1ccc2ccccc2n1)C(=O)O (centres undefined)  5.88%
34. O=C(O)CN(c1ccccc1)C1SC(=O)NC1=O (centres undefined)  10.5%
35. COc1ccccc1-n1c(=O)c2c3c(sc2n2c(SC(C)C)nnc12)CCC3  10.5%
36. O=C(COc1ccc(F)cc1)OCCN1CCOCC1  11.3%
37. COC(=O)CC1=NC(=O)CS1  12.3%
38. O=C(O)c1ccc(C2CCCCC2)cn1  15.1%
39. CCOC(=O)N1CCN(C2OC(=O)c3ccccc32)CC1 (centres undefined)  25.6%

For `COc1cccc(N2CCN(c3ncnc4c3[nH]c3ccc(F)cc34)CC2C)c1` (centres undefined), the activity, negative = inhibition was -104% (active).
